Assay outcomes from PubChem BioAssay.
INS promoter inh = TRM-6 insulin promoter activity inhibition; 130,000 tested, 0.9% active; inhibition, % at 2 µM; AID 1273; TRM-6 cells (human fetal islet line), insulin promoter-eGFP reporter, imaging; reporter expression induced with tamoxifen;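 active = inhibition above the mean plus 3 SD, with well images judged a real hit on visual review, cut at about 60% in these data, passing the limit was not always enough; inconclusive = inhibition over the cutoff but images rejected on review; inactive = inhibition not above the cutoff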
HCT116 bCat-KO = beta-catenin-lacking colon tumor cell growth suppression; 140,000 tested, 1.5% active; viability, % at 10 µM; HCT116 beta-catenin knockout viability, CellTiter-Glo, 60 h; active compounds read low;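 active = viability at or under a set limit, the compound median less 4 SD, cut at about 6% in these data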
ROMK primary = modulates human ROMK potassium channel activity; Tet-inducible ROMK, thallium flux fluorescence; actives lie on both sides; P48048; AID 1918; 130,000 tested, 2% active; B-score at 10 µM;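 active = signal ratio slope over the read window, or its plate-corrected B-score, at least 3 SD from the plate mean, either direction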;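 note: B-score of the F/F0 ratio slope over 7 to 12 s after thallium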
p97 inhibitor = blocks human p97 ATPase activity | AID 1481 | recombinant p97 ATPase, Kinase-Glo ATP luminescence, 3 h | 220,000 tested, 0.42% active | inhibition, % at 8 µM; in the data active = inhibition above about 15%
Target sequence (P55072 whole entry, looked up): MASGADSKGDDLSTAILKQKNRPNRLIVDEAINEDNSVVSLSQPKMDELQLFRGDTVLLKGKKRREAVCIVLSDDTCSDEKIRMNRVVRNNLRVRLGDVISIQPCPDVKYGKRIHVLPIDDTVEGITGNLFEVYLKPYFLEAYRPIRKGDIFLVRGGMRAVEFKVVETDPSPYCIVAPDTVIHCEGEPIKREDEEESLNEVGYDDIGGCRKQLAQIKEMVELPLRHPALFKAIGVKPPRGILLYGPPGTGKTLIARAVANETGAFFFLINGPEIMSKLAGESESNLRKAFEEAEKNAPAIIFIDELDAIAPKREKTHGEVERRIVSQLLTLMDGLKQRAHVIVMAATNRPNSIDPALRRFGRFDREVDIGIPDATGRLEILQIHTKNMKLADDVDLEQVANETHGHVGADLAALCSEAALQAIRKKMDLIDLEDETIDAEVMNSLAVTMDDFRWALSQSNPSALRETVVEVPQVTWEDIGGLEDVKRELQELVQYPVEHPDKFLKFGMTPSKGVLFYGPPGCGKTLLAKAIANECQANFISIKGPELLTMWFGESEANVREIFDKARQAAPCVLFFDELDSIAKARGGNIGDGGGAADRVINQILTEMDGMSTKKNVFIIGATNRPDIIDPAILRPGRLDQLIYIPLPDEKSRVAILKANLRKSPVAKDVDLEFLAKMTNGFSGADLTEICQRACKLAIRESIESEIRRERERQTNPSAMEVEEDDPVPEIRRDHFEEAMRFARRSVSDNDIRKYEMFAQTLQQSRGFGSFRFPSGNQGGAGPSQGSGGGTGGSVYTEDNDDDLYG
HCT116 PTEN-null = PTEN-deleted cell growth suppression; HCT116 PTEN-null viability, CellTiter-Glo, 60 h; active compounds read low; 140,000 tested, 1.2% active; viability, % at 10 µM; AID 827;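 active = viability at or below a set limit, 4 SD under the median of all tested compounds, cut at about 3.7% in these data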;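 note: PTEN knockout HCT116 line with beta catenin targeted HCT116 as companion control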
Lmaj promast = Leishmania major promastigote growth inhibition. Leishmania major promastigotes, resazurin fluorescence viability. inhibition, % at 10 µM. 200,000 tested, 9% active; in the data active = inhibition above about 50%;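 note: promastigotes grown with compound for 44 hours at 28 °C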
L major 1uM = L. major promastigote growth inhibition, 1 uM repeat | shares compounds with Lmaj promast | inhibition, % at 1 µM | resazurin fluorescence, 48 h | 1,100 tested, 13% active | AID 1258;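 active = inhibition above about 50% in both repeat tests, limit read from the data; inconclusive = one repeat under the set limit, the other over it; inactive = both repeats under the set limit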
Large screens that a line does not name were inactive (follow-up assays come after a bar, where shown). An excerpt weighted towards active compounds, which were near 10% of everything screened.

O=C(CSCc1nc2c(nnn2Cc2ccc(F)cc2)c(=O)[nH]1)Nc1cccc(C(F)(F)F)c1	none (no result: INS promoter inh, HCT116 bCat-KO, HCT116 PTEN-null)
Cc1cc(Br)c2nc3c(c(C(=O)O)c2c1)CCCCC3	none
CCOP(=O)(OCC)c1nc(-c2ccccc2Cl)oc1N1CCOCC1	none (no result: HCT116 bCat-KO, HCT116 PTEN-null)
CC(C)CCN(C)c1ccc(/C=N/n2cnnc2)cc1	Lmaj promast 82 | L major 1uM inactive
C=CCn1cccc(/C=C/C(=O)c2ccc(C(C)(C)C)cc2)c1=S	HCT116 bCat-KO 1.4, HCT116 PTEN-null 1.8, Lmaj promast 100 (no result: ROMK primary) | L major 1uM 66
CCN(CC)CCOC(=O)C12CC3CC(CC(C3)C1)C2	Lmaj promast 97 | L major 1uM inactive
O=[N+]([O-])c1ccc(-c2nc(-c3cccs3)c(-c3cccs3)[nH]2)cc1	Lmaj promast 92 (no result: ROMK primary) | L major 1uM 55
O=[N+]([O-])c1ccc(-c2nc3ccc([N+](=O)[O-])cc3[nH]2)cc1	none (no result: ROMK primary)
CCCCCCCSc1nsc(N)n1	Lmaj promast 69 (no result: ROMK primary) | L major 1uM inactive
CC(=O)O[C@@H]1C[C@H]2C(C)(C)C(=O)C=C[C@]2(C)[C@H]2CC[C@@]3(C)[C@H](c4ccoc4)OC(=O)[C@H]4O[C@]43[C@@]21C	HCT116 bCat-KO 3.9, Lmaj promast 100 | L major 1uM 94
CCN(CC)c1ccc(CN2CCCCCC2)cc1	Lmaj promast 90 (no result: ROMK primary) | L major 1uM inactive
COc1cc(C(=O)OCCN2CCCCC2)ccc1O	none
COc1ccc2cc3[n+](cc2c1OC)CCc1cc2c(cc1-3)OCO2	INS promoter inh 67, Lmaj promast 100 | L major 1uM 76
CCOC(=O)c1ccc2ncc(C(=O)OCC)c(NCc3ccco3)c2c1	ROMK primary 3.3, Lmaj promast 57 (no result: INS promoter inh) | L major 1uM inactive
O=C(CSc1nc2ccccc2[nH]1)N1CCN(c2ccc(F)cc2)CC1	Lmaj promast 58 | L major 1uM inactive
Nc1nn(-c2ccccc2)c(N)c1N=Nc1ccc2c(c1)OCO2	Lmaj promast 87 | L major 1uM 79
c1ccc(N2CCN(c3ccccc3)C2c2cccs2)cc1	Lmaj promast 94 (no result: INS promoter inh, ROMK primary) | L major 1uM inactive
CCOc1ccc(C2=Nc3ccccc3C(c3ccc(N4CCOCC4)cc3)=NN2)cc1	Lmaj promast 63 (no result: ROMK primary) | L major 1uM inactive
CC(OC(=O)c1cc(=O)[nH]c2ccccc12)C(=O)c1ccccc1 (centres undefined)	none (no result: INS promoter inh, HCT116 bCat-KO, HCT116 PTEN-null)
Cc1ccc2cc(CN(Cc3nnnn3Cc3ccco3)CC3CCCO3)c(=O)[nH]c2c1C (centres undefined)	none (no result: INS promoter inh)
O=C(c1cc(-c2ccccc2)on1)N1CCN(C(=O)c2ccco2)CC1	none
COc1ccc(-c2cc(Nc3ccccc3NC(=O)C(F)(F)F)n(CCC#N)n2)cc1	INS promoter inh 60, Lmaj promast 63 | L major 1uM inactive
COc1ccc(C(=O)c2ccc(Cl)cc2)cc1	none
Cc1nc2ccc(Cl)cc2c(-c2ccccc2)c1CC(=O)O	Lmaj promast 54 | L major 1uM inactive
COc1ccccc1CNC(=O)C(=O)NCC1OCCN1C(=O)c1cccs1 (centres undefined)	none (no result: INS promoter inh, ROMK primary)
CCc1nc2ccccc2c2nc3ccccc3n12	Lmaj promast 87 | L major 1uM inactive
CN1CCC(C2(O)c3ccccc3CSc3sccc32)CC1 (centres undefined)	Lmaj promast 67 | L major 1uM inactive
CCc1ccc(/C=C2\CN(CC)Cc3c2nc2ccccc2c3C(=O)O)cc1	Lmaj promast 54 (no result: ROMK primary) | L major 1uM inactive
C=CCN1C(=O)c2cccc3c(N4CCCCC4)ccc(c23)C1=O	none (no result: HCT116 bCat-KO, ROMK primary, HCT116 PTEN-null)
Cc1c(/C=N/n2cnnc2)c2ccccc2n1C	none (no result: INS promoter inh, ROMK primary)
O=C1CSC(c2cn(-c3ccccc3)nc2-c2cc3ccccc3oc2=O)N1Cc1ccccc1 (centres undefined)	Lmaj promast 61 | L major 1uM inactive
CCCCNc1cc(NC(C)=O)cc2cc(OC)c(OC)cc12	Lmaj promast 100 (no result: INS promoter inh, ROMK primary) | L major 1uM inactive
Cc1ccc(NC(=S)NC(NC(=O)c2ccco2)C(Cl)(Cl)Cl)cc1 (centres undefined)	Lmaj promast 83 | L major 1uM inactive
CCCC(=O)NCCSC	none (no result: ROMK primary)
Cc1c([N+](=O)[O-])nnn1-c1cc(Cl)cc(Cl)c1	Lmaj promast 50 (no result: HCT116 bCat-KO, HCT116 PTEN-null) | L major 1uM inactive
COc1ccc(S(=O)(=O)Nc2ccc(O)c3ccccc23)cc1	HCT116 bCat-KO 1.5, HCT116 PTEN-null 2.3, Lmaj promast 100 (no result: ROMK primary) | L major 1uM 97
COC(=O)Cc1c[nH]c2cccc(OCC(O)CN(Cc3ccccc3)C(C)C)c12 (centres undefined)	Lmaj promast 98 | L major 1uM inactive
Cc1nn(C)cc1/C=C/C(=O)c1ccc(O)cc1	none
O=S(=O)(NCC(Nc1ccc(Cl)cc1)c1ccccc1)c1ccccc1 (centres undefined)	none
Cc1ccc(N/N=C(\C#N)C(=N)N2CCCCCC2)cc1	Lmaj promast 61 (no result: HCT116 bCat-KO, HCT116 PTEN-null) | L major 1uM inactive
CC(C)(C)c1ccc(-n2nc(C#N)c(Cl)cc2=O)cc1	Lmaj promast 101 (no result: INS promoter inh, HCT116 bCat-KO, HCT116 PTEN-null) | L major 1uM 92
CN1C(=O)C(c2nnc(Nc3cccc4ccccc34)s2)C2CC1(C)Oc1ccccc12 (centres undefined)	Lmaj promast 72 | L major 1uM inactive
COC(=O)C[N+](C)(C)CC#Cc1ccccc1	Lmaj promast 53 | L major 1uM inactive
NCCNc1ccc([N+](=O)[O-])c(Sc2nc3ccccc3[nH]2)c1	none
COc1ccc(C(=O)Nc2ccc(Cl)cc2C(=O)N2CCCC(C)C2)cc1OC (centres undefined)	none
O=C(CCCCCNC(=O)c1ccccc1Br)N=Nc1c(O)[nH]c2ccccc12	none (no result: INS promoter inh, HCT116 bCat-KO, HCT116 PTEN-null)
Fc1cccc(NC(=S)NCc2ccc(Cl)cc2)c1	Lmaj promast 70 | L major 1uM inactive
FC(F)Oc1ccc(NC(=S)N2CCc3ccccc32)cc1	none (no result: HCT116 bCat-KO, ROMK primary, HCT116 PTEN-null)
Cc1nc(C(=O)Nc2ccc(Cl)cc2)nn1-c1ccc([N+](=O)[O-])cc1	none (no result: ROMK primary)
COc1ccc(S(=O)(=O)Nc2ccc(C)cc2)cc1N(C)S(=O)(=O)c1ccc(Cl)cc1	Lmaj promast 99 (no result: INS promoter inh) | L major 1uM inactive
CC1=NN(C(=S)Nc2ccccc2)C(c2ccccc2)C1 (centres undefined)	none (no result: ROMK primary)
Cc1ccccc1CN(c1ccc(C(=O)NCc2ccccn2)cc1)S(C)(=O)=O	none (no result: HCT116 bCat-KO, HCT116 PTEN-null)
Cc1noc(/C=C/c2ccco2)c1S(=O)(=O)N1CCC(C(=O)NCc2ccco2)CC1	Lmaj promast 77 (no result: INS promoter inh, ROMK primary) | L major 1uM inactive
Cc1ccc(-c2nnc(N3CCN(c4ccccn4)CC3)c3ccccc23)cc1	HCT116 bCat-KO 3.5, Lmaj promast 91 | L major 1uM inactive
C[N+](C)(CC#Cc1ccccc1)CC(=O)c1ccccc1	none
CC1c2c([nH]c3ccccc23)CCC1C(=O)O (centres undefined)	none (no result: ROMK primary)
CC(C)(C)c1ccc(C(=O)N2CCC(=O)N(C(COCc3ccccc3)Cc3ccccc3)CC2)cc1 (centres undefined)	Lmaj promast 52 | L major 1uM inactive
COc1ccc(S(=O)(=O)N(C)C)cc1NC(=O)COC(=O)CC1CCCC1	none (no result: HCT116 bCat-KO, HCT116 PTEN-null)
Cc1ccc(S(=O)(=O)Cn2nnnc2CN(Cc2ccco2)CC2CCCO2)cc1 (centres undefined)	Lmaj promast 53 (no result: ROMK primary) | L major 1uM inactive
